Assay outcomes: PubChem BioAssay, National Center for Advancing Translational Sciences (NCATS)
Rows were chosen to be rich in hits. Some 17% of all compounds tested hit in one or more screens of this group.
ClpP mod: qHTS Assay for Activators of ClpP; ATP-dependent Clp protease proteolytic subunit (Bacillus subtilis (strain 168)), P80244; Potency, µM (titrated, usually from 57.5 µM), for inactives: at the top dose activity change, negative = active; 340,000 tested, 1.9% active; purified B. subtilis ClpP, FRET peptide cleavage, 20 min; active = well fitted falling curve with a large enough effect; inconclusive = small, poorly fitted or top-dose-only effect; inactive = no such curve, though single readings can be large or run the other way; also: the source files actives as falling curves though it sought activators and does not explain the sign; nearly all actives have a fitted effect of over 65% in size
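Purified B. subtilis ClpP, 10 microg/mL final in Tris/HCl pH8 with KCl, BSA, glycerol and Tween-20, cleaved an Abz/nitrotyrosine-quenched decapeptide. Fluorescence (ex 320, em 430) was read at 0 and 20 min at room temperature. Delta was normalized to 5.8 microM ADEP and DMSO/no-enzyme controls.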
TDP1 cell CPT: DT40-hTDP1 cell growth loss with CPT. chicken DT40 Tdp1-/-;hTDP1 cells + 20 nM CPT, ATP luminescence, 48 h. Potency, µM (titrated, usually from 46.2 µM), for inactives: top-dose activity change, negative = growth inhibition, hits mostly inhibitors. 420,000 tested, 12% active. AID 686979; also: % is scaled to controls: 0 for no effect and ±100 for the full control effect; nearly all actives have a fitted effect of over 55% in size
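Chicken DT40 Tdp1-/- cells stably complemented with human TDP1 were seeded at 400 cells/well in medium containing 20 nM camptothecin, exposed to pin-transferred compounds, and grown at 37 °C for at least 48 hr. Viability was read as ATP luminescence.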
DT40 TDP1 no CPT: qHTS for Inhibitors of human tyrosyl-DNA phosphodiesterase 1 (TDP1): qHTS in cells in absence of CPT. Potency, µM (doses to about 46.2 µM), for inactives: at the top dose activity change, negative = growth inhibition, actives largely listed as inhibitors. 420,000 tested, 15% active. DT40 Tdp1-/- hTDP1 cells, no CPT, ATP luminescence, 48 h. AID 686978, 2013; also: % is scaled to controls: 0 for no effect and ±100 for the full control effect; nearly all actives have a fitted effect of over 55% in size
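Compound effects on proliferation are scored in DT40 Tdp1-/-;hTDP1 cells in the absence of CPT. ATP levels (CellTiter-Glo luminescence) are recorded after a ≥48 hr, 37 °C incubation.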
TDP1 inh: blocks human tyrosyl-DNA phosphodiesterase 1; AID 485290; Potency, µM (doses to about 130 µM), for the others: at the highest dose activity change, negative = inhibition, usual class: inhibitors; recombinant TDP1, AlphaScreen DNA substrate cleavage; 350,000 tested, 0.28% active; Q9NUW8; also: % is scaled to controls: 0 for no effect and ±100 for the full control effect; nearly all actives have a fitted effect of over 40% in size
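Steps: enzyme plus compound, 15 min RT; add biotin/phosphotyrosine-FITC oligonucleotide (15 nM final), react 5 min; add donor/acceptor beads (10 ug/ml final), 10 min; read AlphaScreen. Tdp1 at 1 nM final.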
Active calls of the source: *. Unless noted, calls follow the shape of the dose curve; as a rule, active = well fitted curve in the direction sought with a large enough effect; inconclusive = small, poorly fitted or top-dose-only effect, or another doubt; inactive = no such curve, though single readings can be large; an effect the other way counts as inactive or inconclusive. Potency is read from the fitted curve at half-maximal effect.

What do the screens show for `CCC(Oc1ccccc1)C(=O)Nc1ccccc1N1CCCC1` (stereo not given)?
ClpP mod: -1%; TDP1 cell CPT: inconclusive; DT40 TDP1 no CPT: inconclusive; TDP1 inh: 9%

How did COc1ccc(-c2ccc(=O)n(CC(=O)NCc3ccco3)n2)cc1 do in these assays?
ClpP mod: 25µM*; TDP1 cell CPT: -11%; DT40 TDP1 no CPT: -12%; TDP1 inh: -11%

How did OCC[C@@H]1NCc2cc(CO)cc(-c3ccccc3)c21 do in these assays?
ClpP mod: -1%; TDP1 cell CPT: 21µM*; DT40 TDP1 no CPT: 18µM*

Results for O=C(c1cccnc1)N1CCN(Cc2ccc3ccccc3c2)CC1 ?
ClpP mod: -1%; TDP1 cell CPT: inconclusive; DT40 TDP1 no CPT: inconclusive

Results for CCCC(CCC(=O)Nc1ccn(-c2ccccc2)n1)C(=O)O (stereo not given) ?
TDP1 cell CPT: -3%; DT40 TDP1 no CPT: inconclusive; TDP1 inh: -3%

Results for CCOC(=O)c1c(-c2ccc(C)s2)csc1NC(=O)c1cccs1 ?
ClpP mod: -9%; TDP1 cell CPT: inconclusive; DT40 TDP1 no CPT: -15%; TDP1 inh: 0%

How did CNC(=O)/C(C#N)=C/c1c(N2CCN(c3cccc(Cl)c3)CC2)nc2c(C)cccn2c1=O do in these assays?
ClpP mod: 2%; TDP1 cell CPT: inconclusive; DT40 TDP1 no CPT: 12µM*

What do the screens show for `C=CCOc1c(CNn2nnnc2N)cccc1OC`?
ClpP mod: -1%; TDP1 cell CPT: -6%; DT40 TDP1 no CPT: -11%; TDP1 inh: 3%

How did O=C1CCCC2=C1C(c1ccc3c(c1)OCO3)c1c([nH]n(-c3ccccc3)c1=O)N2 (stereo not given) do in these assays?
ClpP mod: -2%; TDP1 cell CPT: -20%; DT40 TDP1 no CPT: 13µM*; TDP1 inh: 9%

Results for CCc1ccc(CN(C)C(=O)c2cc(COc3cccc4cnccc34)on2)cc1 ?
ClpP mod: 4%; TDP1 cell CPT: 9.2µM*; DT40 TDP1 no CPT: 6.5µM*; TDP1 inh: 0%

What do the screens show for `Fc1cccc(Cc2noc(CN3CCOCC3)n2)c1`?
ClpP mod: -1%; TDP1 cell CPT: -12%; DT40 TDP1 no CPT: 3%

How did CC(C)(C)C1CCc2c(sc3nc(-c4cc5cc(Cl)ccc5oc4=O)[nH]c(=O)c23)C1 (stereo not given) do in these assays?
ClpP mod: 2%; TDP1 cell CPT: 0%; DT40 TDP1 no CPT: 12%; TDP1 inh: -1%

What do the screens show for `CCCCCC1CC1C(=O)N/N=C/c1ccc(N(C)C)cc1` (stereo not given)?
ClpP mod: 35µM*; TDP1 cell CPT: -16%; DT40 TDP1 no CPT: inconclusive; TDP1 inh: 10%

Results for Cc1ccc2[nH]c(=O)c(C(c3nnnn3CC3CCCO3)N3CCOCC3)cc2c1 (stereo not given) ?
ClpP mod: 22µM*; TDP1 cell CPT: 6%; DT40 TDP1 no CPT: -3%; TDP1 inh: 1%

How did Cc1cccc(C)c1NC(=O)C1(C)CCC(=O)N1C1CCN(Cc2ccccc2)CC1 (stereo not given) do in these assays?
ClpP mod: -4%; TDP1 cell CPT: 4%; DT40 TDP1 no CPT: 22%

How did Cc1cc(C)c2c(=O)c3c(oc2c1)C(=O)N(Cc1ccc(F)cc1)C3c1cccc(O)c1 (stereo not given) do in these assays?
ClpP mod: 1%; TDP1 cell CPT: 23µM*; DT40 TDP1 no CPT: 12µM*; TDP1 inh: 2%

What do the screens show for `CCN(CC(=O)NCCc1ccc(S(N)(=O)=O)cc1)Cc1ccccc1`?
ClpP mod: -4%; TDP1 cell CPT: -16%; DT40 TDP1 no CPT: -2%; TDP1 inh: 1%

How did CC(=NCc1ccco1)c1c(C)[nH]n(-c2nc3ccccc3s2)c1=O do in these assays?
ClpP mod: -110%; TDP1 cell CPT: -30%; DT40 TDP1 no CPT: inconclusive; TDP1 inh: 5%

Results for Cc1ccccc1CN1CCc2cc([N+](=O)[O-])ccc21 ?
TDP1 cell CPT: inconclusive; DT40 TDP1 no CPT: 18µM*; TDP1 inh: -3%
